NPSR antag: neuropeptide S receptor (human) antagonism, cAMP; 220,000 tested, 1% active; Potency, µM (doses to about 38.3 µM), for the others: at the highest dose activity change, negative = inhibition, hits mostly inhibitors; CHO-NPSR cells, cAMP TR-FRET, antagonist mode; active = well fitted curve in the direction sought with a large enough effect; inconclusive = small, poorly fitted or top-dose-only effect, or another doubt; inactive = no such curve, though single readings can be large; an effect the other way counts as inactive or inconclusive; note: potency is the fitted concentration of half-maximal effect; nearly all actives have a fitted effect of over 50% in size
Coupling enz: coupling enzyme interference in Giardia aldolase counter-screen. activity change, negative = inhibition, % at 58.2 µM, hits read low. 290,000 tested, 0.67% active. coupling enzyme system counterscreen, AmpLite Red fluorescence; in the data active = activity change below about -30%
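First, compound is pin-transferred into glyceraldehyde-3-phosphate coupling-enzyme reagent at 57.5 uM final and held 10 min at RT. Next, substrate, coupling system and AmpLite Red are added. After 20 min RT, fluorescence (525/598 nm) is read.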
RGS12 GoLoco inh: blocks human Gai1 binding to RGS12 GoLoco peptide, red readout; P63096; Gai1:RGS12 GoLoco peptide FP, rhodamine, 10 min; Potency, µM (highest dose often 61.6 µM), for inactives: at the highest dose activity, negative = inhibition, most hits filed as inhibitors; 230,000 tested, 0.44% active; AID 880; active = well fitted inhibition curve with a large enough effect, not every such curve was filed as active; inactive = no such curve, though single readings can be large or run the other way; note: potency is the fitted concentration of half-maximal effect; nearly all actives have a fitted effect of over 30% in size
Target sequence (P63096 whole entry, looked up): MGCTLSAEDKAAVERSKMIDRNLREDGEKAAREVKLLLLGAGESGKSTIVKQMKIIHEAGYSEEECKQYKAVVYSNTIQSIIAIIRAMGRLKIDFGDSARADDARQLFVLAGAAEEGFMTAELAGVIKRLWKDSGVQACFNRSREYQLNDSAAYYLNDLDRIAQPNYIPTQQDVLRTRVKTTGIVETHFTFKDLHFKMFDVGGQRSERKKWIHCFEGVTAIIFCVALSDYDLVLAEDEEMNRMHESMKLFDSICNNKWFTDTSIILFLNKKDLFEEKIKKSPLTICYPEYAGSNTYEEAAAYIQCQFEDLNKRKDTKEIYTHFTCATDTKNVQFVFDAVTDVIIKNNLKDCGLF
Sfp PPTase inh: Sfp phosphopantetheinyl transferase inhibition; Q9F4F7; Biochemical Sfp PPTase activity, qHTS; 310,000 tested, 3.5% active; Potency, µM, without a hit: largest response in the series, negative = inhibition, most hits filed as inhibitors; AID 1490; active = well fitted curve in the direction sought with a large enough effect; inconclusive = small, poorly fitted or top-dose-only effect, or another doubt; inactive = no such curve, though single readings can be large; an effect the other way counts as inactive or inconclusive;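 note: the enzyme is Sfp with the accession as filed and its product quenches rhodamine fluorescence; potency is the fitted concentration of half-maximal effect; 0% = enzyme reaction without inhibitor and -100% = no enzyme wells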
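Reaction rates are the 30-min fluorescence difference (ex 525, em 598 nm) in wells containing 15 nM Sfp, 5 uM rhodamine-CoA and 12.5 uM BHQ-2-YbbR at pH 7.6 with 10 mM MgCl2.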
ALDH1A1 inh: blocks purified human ALDH1A1 activity; P00352; Purified ALDH1A1, NADH fluorescence, propionaldehyde substrate; Potency, µM (titrated, usually from 75.3 µM), for the others: top-dose activity, negative = inhibition, actives largely listed as inhibitors; 220,000 tested, 7.3% active;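 note: potency is the fitted concentration of half-maximal effect; plate controls were no enzyme wells and a reference inhibitor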
JMJD2E inh: blocks human JMJD2E demethylase activity | Potency, µM (titrated, usually from 57.1 µM), without a hit: at the highest dose activity change, negative = inhibition, hits mostly inhibitors | AID 2147 | JMJD2E catalytic domain, FDH-coupled NADH fluorescence (FDH is formaldehyde dehydrogenase) | 230,000 tested, 1.6% active;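 note: potency is the fitted concentration of half-maximal effect; 0% = wells with enzyme and -100% = buffer wells without enzyme; nearly all actives have a fitted effect of over 50% in size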
Target sequence (B2RXH2 1-337 limits assumed): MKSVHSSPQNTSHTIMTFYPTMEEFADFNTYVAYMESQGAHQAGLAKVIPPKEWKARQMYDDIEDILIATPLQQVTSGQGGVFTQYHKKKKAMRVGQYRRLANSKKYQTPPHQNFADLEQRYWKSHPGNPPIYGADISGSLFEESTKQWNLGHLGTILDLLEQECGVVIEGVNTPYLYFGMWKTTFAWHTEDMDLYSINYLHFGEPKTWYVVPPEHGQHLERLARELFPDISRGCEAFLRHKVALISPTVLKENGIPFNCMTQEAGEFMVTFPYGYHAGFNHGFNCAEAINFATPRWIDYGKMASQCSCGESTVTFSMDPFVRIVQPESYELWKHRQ
Numbers without * were called inactive; ? = inconclusive; nt = no result shown; ! = not active in a repeat; [ ] = another dose, or the depositor's remark. Rows were chosen to be rich in hits. Some 8.5% of all compounds tested hit in one or more screens of this group. Unless noted, calls come from the whole dose curve; as a rule, active = well fitted inhibition curve with a large enough effect (not every such curve was filed as active); inconclusive = small, poorly fitted or top-dose-only effect, or another doubt; inactive = no such curve, though single readings can be large or run the other way. Unless noted, % is set by controls: 0 for no effect and ±100 for the full control effect.

SMILES | NPSR antag | Coupling enz | RGS12 GoLoco inh | Sfp PPTase inh | ALDH1A1 inh | JMJD2E inh
CCOC(=O)c1sc(NC(=O)COC(=O)CNC(=O)c2ccco2)c(C(=O)OCC)c1C | -8.5% | 1.9 | -4.5% | ? | 28.2µM* | ?
CN(C)/C=N/c1c(C#N)cnn1-c1ccc(F)c(Cl)c1 | nt | 2.1 | nt | 2.9% | nt | nt
CCC1=NNc2cccc3c(OC)ccc1c23 | -8.8%[46.1 µM] | -26.4 | 17.8µM* | 31.6µM* | ? | 5.01µM*
CCOC(=O)c1cc(-c2ccccc2)sc1NC(=O)C(C)OC(=O)c1cccnc1OCC (stereo not given) | -34.6% | 1.9 | 0.3% | 10.0% | 1.7% | ?
CCOc1ccc(NC(=S)N(Cc2ccc(N(C)C)cc2)Cc2ccco2)cc1 | ? | -3.9 | 11.6% | 4.7% | 8.91µM* | 2.0%
O=C1CCCCCN1CSc1nc2ccccc2s1 | -14.4%[46.1 µM] | 20.6 | -2.3% | -4.7% | 12.6µM* | -4.3%
COc1cccc(S(=O)(=O)NCc2ccc(C(=O)NCc3ccco3)cc2)c1 | -5.1%[46.1 µM] | -2.2 | -4.3% | ? | 14.1µM* | -2.3%
O=C(C[C@@H](c1ccccc1)N1CCCCC1)c1ccccc1 | nt | nt | 5.1%[14.2 µM] | nt | 13.7%[13.5 µM] | nt
NC(=O)c1c(NC(=O)CCCC(=O)O)sc2c1CCCCCC2 | 11.0% | 5.7 | -31.8% | 79.4µM* | 5.9% | -5.4%
NC(=O)c1ncc(C(F)(F)F)cc1Cl | 18.0% | 0.8 | 3.6% | 9.2% | 0.3% | 0.8%
O=C(OCc1ccc(Cl)cc1)c1ccccc1C(=O)c1ccccc1 | ? | nt | 8.8% | -8.8% | ? | -10.3%
O=C(O)c1ccc(CSc2nc3ccccc3c(=O)n2-c2ccccc2)cc1 | nt | 19.8 | nt | 24.8% | nt | nt
CCC(C)(C)C1CCC(=NNS(=O)(=O)c2ccc(C)c([N+](=O)[O-])c2)CC1 (stereo not given) | 1.3% | -0.8 | 4.1% | 3.2% | 7.94µM* | 2.5%
O=C(NC(=S)Nc1cnc2ccccc2c1)c1ccccc1 | -39.7% | 0.1 | 14.6% | 56.2µM* | ? | ?
NNC(=O)c1ncoc1-c1ccc(Cl)cc1 | 2.7% | -3.9 | 2.4% | 23.8% | nt | -3.1%
COc1cc(OC)c2c(=O)c(-c3ccccc3)c(C)oc2c1OC | nt | 2.8 | 1.8% | 1.5% | 14.1µM* | -2.1%
CCc1ccc2oc(C(=O)NC3CCS(=O)(=O)C3)cc(=O)c2c1 (stereo not given) | nt | 0.6 | nt | 17.3% | nt | nt
O=C(CN(c1ccccc1F)S(=O)(=O)c1ccccc1)N1CCCCCC1 | -17.6%[46.1 µM] | 5.0 | -1.9% | 13.0% | 28.2µM* | -28.3%
Cc1ccc(NC(=O)CNc2cccc(C)c2C)c(C)c1 | -14.0%[46.1 µM] | -5.5 | 5.3% | 3.3% | 8.91µM* | -4.8%
C[n+]1cnn2c1SCC1(COC1)C2 | 0.6%[46.1 µM] | 2.7 | 10µM* | 2.6% | -4.8% | -10.8%
COCCCNC(=O)Cn1c(=O)n(CC(=O)NCCc2ccc(OC)c(OC)c2)c(=O)c2sccc21 | 9.5% | 1.3 | 3.6% | 11.3% | -13.1% | 7.5%
NS(=O)(=O)c1ccc(NC(=O)C2C3C=CC(C3)C2C(=O)O)cc1 (stereo not given) | -11.3% | -3.1 | 10.7% | 1.8% | ? | 1.1%
CC(=O)CC1(O)C(=O)N(Cc2ccccc2)c2ccccc21 (stereo not given) | -3.7%[46.1 µM] | nt | 6.1% | 9.5% | ? | -0.2%
CC(C)(C)C(=O)/C(=C\c1ccc([N+](=O)[O-])cc1)n1cncn1 | -9.9%[46.1 µM] | -2.0 | -2.6% | 14.1µM* | -11.4% | -21.2%
COc1ccc(NC(=O)CSc2nnc(-c3ccccc3C)n2N)cc1OC | -3.5%[46.1 µM] | -1.2 | nt | 1.1% | 1.6% | -0.8%
SMILES | NPSR antag | Coupling enz | RGS12 GoLoco inh | Sfp PPTase inh | ALDH1A1 inh | JMJD2E inh
COc1ccc(OCC(=O)N/N=C(\C)CC(=O)Nc2ccc(OC)cc2[N+](=O)[O-])cc1 | -5.1% | 1.4 | 1.7% | 17.6% | 20µM* | 29.6%
Cc1sc2cc(-c3cccc([N+](=O)[O-])c3)c(-c3cccc([N+](=O)[O-])c3)c[n+]2c1C | 6.6% | -0.7 | -3.5% | 19.4% | -4.0% | 9.7%
CCCn1nc(C(=O)Nc2ccc(S(=O)(=O)Nc3nccs3)cc2)c2ccccc2c1=O | -18.5%[46.1 µM] | 8.3 | 0.7% | 7.0% | ? | 3.7%
Oc1ccc([C@@H]2CNCCc3c2cc(O)c(O)c3Cl)cc1 | nt | -8.8 | -6.7% | 56.2µM* | -11.9% | 11.2µM*
O=C(O)Cc1ccc(C(=O)c2ccccc2F)s1 | -4.1%[46.1 µM] | 12.3 | 11.9% | 9.7% | 5.01µM* | -8.2%
COc1cccc(NC(=O)C2CC(=O)N(C)C(=Nc3cccc(F)c3)S2)c1 (stereo not given) | ? | -4.2 | 3.0% | 12.7% | ? | -2.4%
Cn1c(=N)n(CC(O)c2ccco2)c2ccccc21 (stereo not given) | 0.5%[46.1 µM] | -0.7 | 0.5% | 89.1µM* | 3.9% | 4.8%
COc1cnc(SCc2ccc(Cl)cc2Cl)nc1Cl | -29.6%[46.1 µM] | 12.1 | -18.7% | -9.8% | 7.08µM* | -1.8%
CC(C)=CCN1CCN(Cc2cnc(C)s2)CC1CCO (stereo not given) | 17.5% | -4.7 | 15.4% | -13.3% | ? | ?
Cc1c(Cc2ccccc2)sc(N)c1C(N)=O | ? | -2.8 | 22.8% | 39.8µM* | 15.8µM* | -12.2%
COCCNC(=O)Cn1cnc2c(cnn2-c2ccc(OC)cc2)c1=O | nt | 1.6 | nt | 10.3% | nt | nt
Oc1cccc2ccc[n+](CC(O)Cn3c4ccccc4c4ccccc43)c12 (stereo not given) | -11.8%[46.1 µM] | -1.5 | 19.3% | -28.5% | 7.6% | -8.7%
Cc1ccc(/C=N/NC(=O)Cc2cccs2)o1 | 8.0% | -3.5 | -30.4% | ? | 12.6µM* | -3.9%
COc1cccc(C(=O)N2CCN(Cc3ccccc3[N+](=O)[O-])CC2)c1 | 5.5% | -1.1 | 3.6% | -9.3% | ? | ?
CC(C)=CCN1CCN(Cc2cnc(N3CCOCC3)s2)CC1CCO (stereo not given) | 37.2% | 1.2 | 3.8% | ? | 25.1µM* | -13.1%
CCCn1nc(C(=O)NCc2ccccn2)c2ccccc2c1=O | -3.0%[46.1 µM] | 6.2 | 3.7% | 6.4% | 10µM* | 1.2%
Nc1cnn(Cc2ccccc2F)c1 | 1.3% | -9.0 | 7.0% | 7.5% | 14.1µM* | -29.5%
